Laboratory results published in PubChem BioAssay AID1490 (National Center for Advancing Translational Sciences (NCATS), 2009).
Values joined by “and” are separate entries in the source; they are usually repeats but may differ in a detail not shown here. Equal values may be shown once. Screen size: about 310,000 compounds; about 11,000 (3.5%) were called active. Not shown: some 4% with an inconclusive outcome. This is one part of a sample in which actives are shown more often than they occur. Calls come from the whole dose curve; as a rule, active = well fitted inhibition curve with a large enough effect; inconclusive = small, poorly fitted or top-dose-only effect, or another doubt; inactive = no such curve, though single readings can be large or run the other way.

Biological target: 4'-phosphopantetheinyl transferase ffp (Bacillus subtilis) (UniProt Q9F4F7)
Test: qHTS Assay for Inhibitors of Bacillus subtilis Sfp phosphopantetheinyl transferase (PPTase);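 note: the enzyme is Sfp with the accession as filed and its product quenches rhodamine fluorescence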;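 for largest response in the series, negative = inhibition: 0% = enzyme reaction without inhibitor and -100% = no enzyme wells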
Details: Biochemical Sfp PPTase activity
Text: Assay Submitter: Michael Burkart, University of California, San Diego
Screening Center PI: Austin, C.P.
Screening Center: NIH Chemical Genomics Center [NCGC]
The covalent attachment of a phosphopantetheinyl (4'-PP) arm to a variety of synthases and other proteins is a key posttranslational protein modification. The 4'-PP is installed on the proteins post-translationally from coenzyme A (CoA) on a conserved serine residue by action of phosphopantetheinyl transferase (PPTase) enzymes. Phosphopantetheinylation is essential for synthase activity, and removal of the PPTase gene precludes natural product synthesis in microorganisms, or in the case of fatty acid biosynthesis, renders the organism unviable. PPTase enzymes belong to a distinct structural superfamily. Within bacteria, these enzymes are grouped into two classes based upon primary structure, the AcpS-Type and Sfp-Type PPTases.
Sfp-type PPTases, corresponding to an activator of surfactin production in Bacillus subtilis, are responsible for modifying type I polyketide and nonribosomal peptide synthases of prokaryotes. Sfp-type PPTases are responsible for the activation of a variety of pathogen-associated virulence factors. Among these compounds are toxins such as mycolactone from Mycobacterium ulcerans, siderophores such as vibriobactin from Vibrio cholerae or mycobactin from Mycobacterium tuberculosis, as well as the mycolic acids which form the waxy cell wall of Mycobacteria. The biosyntheses of these natural products are considered attractive targets for drug design.
In search of small molecule Sfp-PPTase inhibitors, a fluorescence quenching assay was developed for detection of Bacillus subtilis Sfp-PPTase enzymatic activity in a miniaturized high-throughput format. The consensus ybbr acceptor peptide […] was N-terminally labeled with Black Hole Quencher-2 (BHQ-2) and used in combination with rhodamine-labeled coenzyme A as a co-substrate.
Inhibition of Sfp-PPTase was detected by recording the fluorescence intensity change over a 30-minute reaction period at a 525 nm excitation and 598 nm emission. Reagents were supplied by Michael Burkart and Timothy Foley, University of California at San Diego.
This BioAssay deposition is for validation of the developed Sfp-PPtase assay.
Assay Buffer: 50 mM Hepes-Na pH 7.6, 10 mM MgCl2, 0.01% Nonidet P-40, and 0.01% BSA.
3 uL of Sfp-PPTase enzyme (final concentration 15 nM) and 1 uL of substrate mixture (final concentration for rhodamine-CoA and BHQ-2-YbbR 5 uM and 12.5 uM, respectively) dispensed in columns 1, 2, 5 - 48. Columns 1 and 2 used to generate neutral control (uninhibited reaction)
Three uL of reagents, consisting of buffer (in columns 3 and 4 as negative control) and Sfp-PPTase (in columns 1, 2, 5 - 48) were dispensed into 1,536-well Greiner black solid bottom plate. Compounds (23 nL) were transferred via Kalypsys pintool equipped with 1,536-pin array. The plate was incubated for 15 min at room temperature, followed by the addition of 1 uL substrate to start the reaction. The plate was then centrifuged at 1000 rpm for 15 seconds, and the fluorescence intensity recorded on a ViewLux High-throughput CCD imager (Perkin-Elmer) using standard BODIPY optics (525 nm excitation and 598 nm emission). The plate was then incubated for 30 minutes, and a second read on the ViewLux was performed. The fluorescence intensity difference over the 30-minute period was used to calculate the respective reaction rate for each well.
Potency is the fitted concentration of half-maximal effect.

| SMILES | Potency | largest response in the series, negative = inhibition |
| --- | --- | --- |
| COc1ccc(C2CC(c3cccs3)=NN2c2nc(C)c(C(C)=O)s2)cc1OC (configuration not stated) | 39.8 µM (active) | – |
| COc1cc(C(=S)N2CCOCC2)ccc1O | – | 14.2% (inactive) |
| CCc1nnc(NS(=O)(=O)c2ccc(N=Cc3c(O)n(-c4ccccc4)c(=O)[nH]c3=O)cc2)s1 | – | -8.17% (inactive) |
| CN(C)C(=O)NC(O)C(Cl)(Cl)Cl (configuration not stated) | – | 0.838% (inactive) |
| COc1ccc(CN2C(=O)NC(=O)/C(=C\c3ccc(OC)c(OC)c3OC)C2=O)cc1 | 56.2 µM (active) | – |
| O=C1NC(=O)N(Cc2ccco2)C(=O)/C1=C\c1cccn1CCOc1ccccc1 | 20 µM (active) | – |
| Cc1ccc(-n2c(O)c(C=NCC3CCCO3)c(=O)[nH]c2=O)c(C)c1 (configuration not stated) | – | -4.95% (inactive) |
| COc1ccc(N2C(=O)/C(=C/c3ccco3)C(=O)NC2=S)cc1 | 11.2 µM (active) | – |
| O=[N+]([O-])c1ccc(C2C3C(c4ccccc4)=NC4(CCCCC4)N32)cc1 (configuration not stated) | – | -4.07% (inactive) |
| COc1ccc(CCn2c(O)c(C=NCCCn3ccnc3)c(=O)[nH]c2=O)cc1OC | – | 15.8% (inactive) |
| C=CCN1C(=O)NC(=O)/C(=C/c2ccc(OCC(=O)Nc3ccc(C)cc3)cc2)C1=O | 35.5 µM (active) | – |
| CC(=O)[O][Sn]([c]1ccccc1)([c]1ccccc1)[c]1ccccc1 | 1.41 µM (active) | – |
| c1cncc(CNC2=NCCC2)c1 | – | 12.2% (inactive) |
| C[C@@]12CC[C@H]3[C@@H](CC[C@]4(O)C[C@H](O)CC[C@@]34C=O)[C@]1(O)CC[C@@H]2C1=CC(=O)OC1 | – | 17.6% (inactive) |
| Cc1ncsc1CCCl | 79.4 µM (active) | – |
| C/C(=C\C=C/[C@@H](C)C(=O)O)[C@H]1CN[C@H](C(=O)O)[C@@H]1CC(=O)O | 63.1 µM (active) | – |
| CN1CCN(C(=S)SCC(=O)Nc2ccc(Cl)cc2C(=O)c2ccccc2)CC1 | – | -8.26% (inactive) |
| C=CCN1CCC2(C)c3cc(O)ccc3CC1[C@@H]2C (some centres not stated) | – | 3.98% (inactive) |
| O=c1c2ccccc2nc(-c2ccco2)n1-c1ccc(Br)cn1 | – | -3.04% (inactive) |
| CC12CN3CC(C)(CN(C1)C3c1cccs1)C2 (configuration not stated) | – | 10.2% (inactive) |
| CC(C(=O)Nc1ccc(Cl)cc1Cl)N1CC=C(c2ccccc2)CC1 (configuration not stated) | 56.2 µM (active) | – |

| SMILES | Potency | largest response in the series, negative = inhibition |
| --- | --- | --- |
| CN(C)CC1CCCCC1OC(=O)c1ccc(Cl)c(Cl)c1 (configuration not stated) | – | -11.6% (inactive) |
| CC(=O)OC1C2CCC3C1(CC(O)[C@@]1(O)[C@@H](CC(O)C1(C)C)[C@]3(C)O)C[C@@]2(C)O (some centres not stated) | – | 6.04% (inactive) |
| COc1cccc(N2C(=O)NC(=O)/C(=C\c3ccc([N+](=O)[O-])s3)C2=O)c1 | 31.6 µM (active) | – |
| COc1ccc(C2N3CC(C)(C)CN23)cc1 (configuration not stated) | – | 0.855% (inactive) |
| CCN1CC2C3CCC(C)(O3)C2C1 (configuration not stated) | – | 13.8% (inactive) |
| C=CCN1CCC23c4c5ccc(O)c4O[C@H]2C(=O)CC[C@@]3(O)C1C5 (some centres not stated) | – | 7.15% (inactive) |
| c1ccc2sc(C3CCCNC3)nc2c1 (configuration not stated) | – | 9.62% (inactive) |
| Clc1ccc([C@@H]2C[C@H]3CC[C@@H]2N3)cn1 | – | 9.37% (inactive) |
| COc1ccccc1N=Nc1c(O)[nH]c(=S)[nH]c1=O | – | -20.4% (inactive) |
| CC(=O)c1c(O)c(C)c(O)c(Cc2c(O)c3c(c(C(=O)/C=C/c4ccccc4)c2O)OC(C)(C)C=C3)c1O | – | -11.4% (inactive) and -12.1% (inactive) and -5.71% (inactive) |
| C1CC[C@H]([C@@]23C[C@H](C[C@H]4CCCN[C@H]42)[C@@H]2CCCCN2C3)NC1 | – | 15.7% (inactive) |
| c1ccc2c(c1)[I+]c1ccccc1-2 | – | -15.8% (inactive) and 9.27% (inactive) |
| c1cc2c(cc1CCNC1CCCCCC1)OCO2 | – | -0.383% (inactive) |
| CN(C)C(=O)Oc1cc(=O)n2c3c(cccc13)CCC2 | – | 10.3% (inactive) |
| O=P1(Oc2ccccc2)CC(O)C(O)C(COCc2ccccc2)O1 (configuration not stated) | – | -2.12% (inactive) |
| COc1cccc(-c2nc3ccc(N4CCN(C)CC4)cc3[nH]2)c1 | – | -7.35% (inactive) |
| CN1[C@@H]2CC[C@H]1CC(OC(=O)c1cc(Cl)cc(Cl)c1)C2 (some centres not stated) | – | 10.2% (inactive) |
| O=C(O)c1ccccc1NC(=O)C1C2CCC(O2)C1C(=O)O (configuration not stated) | – | 2.88% (inactive) |
| Cc1cccc(-n2c(O)c(C=NC34CN5CN(CN(C5)C3)C4)c(=O)[nH]c2=O)c1 | – | 9.77% (inactive) |
| COc1ccc(CNCCc2ccc3c(c2)OCO3)c(OC)c1OC | – | -17.5% (inactive) |
| CC(c1ccccc1)(c1ccccc1)c1ccncc1 | – | 5% (inactive) |
